Screening results from PubChem.
Only some compounds are listed: those with a hit (about 6.6% of all), similar ones and a draw of the others.
Mdm2 MdmX PPI: inhibitors of human Mdm2-MdmX association, primary screen, cell-based, luminescence, split luciferase, SaOS-2, uHTS. 330,000 compounds, 3% hits. SaOS-2 split-luciferase Mdm2/MdmX complementation. inhibition, % at 8 µM. Protein Mdm4 (Homo sapiens) + E3 ubiquitin-protein ligase Mdm2 (Homo sapiens), …. AID 485346, 2010;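 active = inhibition of at least 50% at 8 µM in the primary screen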
Target sequence (O15151 whole entry, looked up): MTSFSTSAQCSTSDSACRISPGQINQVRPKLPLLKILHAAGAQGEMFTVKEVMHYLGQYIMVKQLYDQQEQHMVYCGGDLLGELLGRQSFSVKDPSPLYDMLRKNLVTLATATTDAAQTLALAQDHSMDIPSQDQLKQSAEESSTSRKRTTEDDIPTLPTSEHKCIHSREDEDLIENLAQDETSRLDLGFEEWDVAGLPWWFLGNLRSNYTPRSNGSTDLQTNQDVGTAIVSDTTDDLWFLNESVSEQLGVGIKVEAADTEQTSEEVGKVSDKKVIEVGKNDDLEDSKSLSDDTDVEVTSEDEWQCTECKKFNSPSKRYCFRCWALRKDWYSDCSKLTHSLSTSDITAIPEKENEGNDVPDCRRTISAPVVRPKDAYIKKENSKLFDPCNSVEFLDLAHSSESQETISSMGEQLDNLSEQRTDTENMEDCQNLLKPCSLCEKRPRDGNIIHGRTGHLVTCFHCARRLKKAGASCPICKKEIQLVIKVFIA
Target sequence (Q00987 whole entry, looked up): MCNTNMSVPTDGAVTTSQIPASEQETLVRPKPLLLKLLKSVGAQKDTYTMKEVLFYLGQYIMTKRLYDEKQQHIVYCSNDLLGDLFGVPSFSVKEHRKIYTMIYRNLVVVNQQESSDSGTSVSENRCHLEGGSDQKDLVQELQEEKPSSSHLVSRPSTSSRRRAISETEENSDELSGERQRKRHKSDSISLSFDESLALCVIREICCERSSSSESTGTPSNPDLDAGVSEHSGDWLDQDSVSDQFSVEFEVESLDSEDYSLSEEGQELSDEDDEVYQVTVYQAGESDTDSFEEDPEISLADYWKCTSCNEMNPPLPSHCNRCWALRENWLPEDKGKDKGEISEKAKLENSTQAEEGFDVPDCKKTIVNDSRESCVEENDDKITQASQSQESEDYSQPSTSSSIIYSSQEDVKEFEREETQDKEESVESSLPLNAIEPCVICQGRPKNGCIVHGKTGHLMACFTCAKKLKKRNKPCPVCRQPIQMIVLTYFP
Beta apoptosis: inhibitors of cytokine-induced beta cell apoptosis, primary screen, luminescence; INS-1E cytokine-induced death, ATP luminescence, 48 h; percent of positive-control rescue, neutral wells zero; protection from apoptosis, % (no concentration beside the values); 300,000 compounds, 0.8% hits; AID 435005, 2010;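 active = Every replicate reaches about 75%, or at least half do and their mean reaches it too, limit read from the data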;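 also: 0% = cytokine-treated negative control wells and 100% = positive control rescue; higher means more ATP so stronger rescue from cytokine killing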
MPTP inh: mitochondrial permeability transition pore inhibitors, primary screen, biochemical, isolated mouse mitochondria, absorbance; Ca2+ swelling absorbance, 30 min; inhibition, % at 10 µM; 360,000 compounds, 1.4% hits;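 active = inhibition of 50% or more, scaled per plate between neutral and stimulator controls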;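 also: 0% = DMSO wells given calcium and 100% = 1 mM EGTA wells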
Gli-Sufu block: Gli-Sufu pathway antagonists, primary screen, luciferase luminescence, Sufu-KO-LIGHT cells, uHTS; Sufu-KO-LIGHT fibroblasts, Gli luciferase reporter luminescence; inhibition, % at 5 µM; 340,000 compounds, 0.74% hits;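 active = inhibition above about 55%, limit read from the data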;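 also: 0% = DMSO-treated cells and 100% = wells with medium but no cells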
GRIN3A LBD mod: binders of NR3A ligand-binding domain, primary screen, biophysical, differential scanning fluorimetry, uHTS | Glutamate receptor ionotropic, NMDA 3A (GRIN3A) ligand-binding domain | Tm shift relative to glycine control, % at 25 µM | 340,000 compounds, 2.5% hits | NR3A LBD differential scanning fluorimetry, Tm shift; 0% = protein alone, 100% = glycine-bound protein;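 active = melting temperature shift of at least 10% of the positive control shift, at one fixed dose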
CSC inhib: cancer stem cell viability inhibitors, primary screen, luminescence; inhibition, % at 7.5 µM; cancer stem cell-like cells viability; AID 2717, 2010; 300,000 compounds, 1.1% hits; in the data active = inhibition above about 75%; tested in HMLE shEcad cells
Mdm2 MdmX conf: Mdm2-MdmX complex disruptors, retested hits, confirmation, luminescence, single concentration. 10,000 compounds, 55% hits. shares compounds with Mdm2 MdmX PPI. inhibition, % at 8 µM. Mdm2-MdmX binding, luminescent assay; in the data active = inhibition above about 40%
Full FLuc ctr: full-length luciferase signal inhibition, confirmation, counter-screen for Mdm2/MdmX interaction inhibitor project, cell-based, single concentration, SaOS-2; shares compounds with Mdm2 MdmX PPI; SaOS-2 full-length luciferase counterscreen, luminescence; inhibition, % at 8 µM; 6,200 compounds, 77% hits;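 active = mean inhibition at 8 µM reaching about 37%, which flags the compound as non-specific, limit read from the data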;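 also: p53-null SaOS-2 cells with luciferase driven by a doxycycline-inducible promoter; compound on cells about two nights before reading with doxycycline added after day one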
An asterisk follows results filed as active; ? = inconclusive; . = no result shown.

SMILES	Mdm2 MdmX PPI	Beta apoptosis	MPTP inh	Gli-Sufu block	GRIN3A LBD mod	CSC inhib	Mdm2 MdmX conf	Full FLuc ctr
COc1ccc(CN(CCC(c2ccccc2)c2ccc(OC(C)C)cc2)C(=O)CCl)cc1OC (stereo not given)	101*	9	1	9	1	?	85*	55*
COC(=O)c1cc(NC(=O)c2c(Cl)nc3sccn23)cc(C(=O)OC)c1	68*	24	-4	4	4	2	13	.
Cc1ccc(-c2nnc(-c3ccc(NC(=O)Cc4cccs4)cc3)o2)cc1	78*	43	4	-24	-2	44	21	.
Nc1nc(N)c2cc(Sc3ccc4ccccc4c3)ccc2n1	100*	109*	40	14	-10	119*	62*	38*
CC(C)C[C@@H](C(=O)NC1CCN(Cc2ccccc2)CC1)N1C(=O)N2CCc3c([nH]c4ccccc34)[C@@]2(C)C1=O	60*	7	8	-2	-3	12	46*	58*
Cc1ccc(C2=Nc3cccnc3C(c3ccccc3)=NN2)cc1	-128	2	1	-56	-2	-17	.	.
COc1cc(/C=C2\CCC/C(=C\c3ccc(O)c(OC)c3)C2=O)ccc1O	100*	-24	1	52	2	100*	89*	22
O=S(=O)(c1ccc(OCC2CO2)cc1)c1ccc(OCC2CO2)cc1 (stereo not given)	87*	25	1	-5	1	15	34	.
Cc1cc2c(c(C)c1CCO)C(=O)[C@H](C)C2	26	.	-1	-23	0	.	.	.
Cc1ccc(S(=O)(=O)N2CCN(C(=O)NCc3ccc(F)cc3)CC2)c(C)c1	-11	0	2	14	-3	-12	.	.
CN(CC(=O)Nc1ccc(F)cc1)C(=O)c1ccccc1Sc1ccccc1C#N	24	.	-1	-3	2	.	.	.
CC(=O)n1c2c(c3ccccc31)OC(N)=C(C#N)C2c1ccc(C(C)C)cc1 (stereo not given)	59*	-13	5	10	2	12	66*	131*
Cc1oc(C(=O)O)cc1COc1ccc2c(C)cc(=O)oc2c1	25	-3	0	2	2	-13	.	.
CC(C)c1ccccc1NC(=O)COC(=O)c1c2c(nc3ccccc13)CCN(Cc1ccccc1)C2	53*	0	9	28	-3	11	33	.
CC1CC(=O)Nc2ccccc2N1C(=O)CSc1nnnn1C (stereo not given)	-11	-5	-2	-4	3	-9	.	.
Cc1cc(C)c2nc(NNC(=O)c3cc(-c4cccs4)nc4ccccc34)sc2c1	77*	.	26	-2	-3	97*	68*	57*
O=C(NCC(=O)N1CCCC(C(F)(F)F)C1)c1cccs1 (stereo not given)	.	.	-2	3	-1	.	.	.
COc1ccc2cc(CN(CC3CCCO3)C(=S)Nc3ccccc3)c(=O)[nH]c2c1 (stereo not given)	52*	-1	-4	15	-8	6	51*	57*
N/C(=N\OC(=O)c1ccccc1Br)c1cccc([N+](=O)[O-])c1	-44	-4	0	-88	-6	-7	.	.
CCN(c1ccccc1)S(=O)(=O)c1ccc(C(=O)N(CCCN(C)C)c2nc3cc4c(cc3s2)OCO4)cc1	65*	-13	1	35	-3	5	49*	48*
Cc1ccc(C(CNS(=O)(=O)c2ccc(F)cc2C)N2CCN(C)CC2)cc1 (stereo not given)	19	4	6	11	-1	5	.	.
O=C1CCC(O)CCN1CCSc1ccccc1 (stereo not given)	-29	-5	-1	-34	2	0	.	.
COc1ccc(/C=C\C(=O)O[C@@H]2C(O)C(O[C@@H]3OC(C)[C@H](O[C@@H]4OCC(O[C@H]5O[C@H](CO)[C@@H](O)C(O)C5O)C(O)C4O)C(O)C3O)[C@H](OC(=O)[C@]34CCC(C)(C)C[C@@H]3C3=CCC5[C@@]6(C)CC(O)C(O[C@@H]7OC(CO)C(O)[C@H](O)[C@H]7O)[C@@](C)(C(=O)O)C6CC[C@@]5(C)[C@]3(CO)CC4)O[C@H]2C)cc1 (stereo not given in full)	79*	37	0	33	3	65	59*	17
C=C1C(=O)O[C@@H]2C[C@@H](C)[C@@H]3C=CC(=O)[C@@]3(C)[C@@H](OC(C)=O)[C@H]12	100*	136*	.	96*	-15	85*	100*	51*
NC(N)=NN=C1CCCCCCCCCCC1	60*	19	4	3	0	11	43*	58*
SMILES	Mdm2 MdmX PPI	Beta apoptosis	MPTP inh	Gli-Sufu block	GRIN3A LBD mod	CSC inhib	Mdm2 MdmX conf	Full FLuc ctr
Cc1nnc(N2C(=O)c3cccc4c([N+](=O)[O-])ccc(c34)C2=O)s1	61*	1	3	2	-1	51	37	.
CCc1ccc(NC(=O)c2nc(S(=O)(=O)Cc3ccccc3)ncc2Cl)cc1	99*	72	-5	.	.	105*	84*	51*
CC(C)c1ccc(NC(=O)[C@H](Cc2c[nH]c3ccccc23)NC(=O)[C@@H]2Cc3ccccc3CN2)cc1	96*	-2	38	-5	1	-12	79*	23
O=C(O)c1cc(N/N=C/c2c(O)ccc3ccccc23)ccc1Cl	-71	-10	0	-37	8	11	.	.
Cn1cc(C(=O)c2ccc(Cl)cc2Cl)cc1C(=O)N/N=C(\N)COc1ccc(Cl)cc1	64*	21	10	-2	-1	32	40*	43*
NS(=O)(=O)c1ccc(CNC(=O)c2cc(-c3cccnc3)nc3ccc(Cl)cc23)cc1	16	-3	-2	-1	-4	2	.	.
O=C1N/C(=N\S(=O)(=O)Cc2ccccc2)S/C1=C/c1cc([N+](=O)[O-])ccc1O	3	-1	-2	3	8	-2	.	.
CN1C=CC(=O)[C@@H](OC(=O)Nc2ccc(Br)cc2)[C@H]1c1ccccc1Br	.	.	2	16	-2	.	.	.
O=C(NCc1ccccn1)Nc1cccc(F)c1	1	-8	0	-3	2	2	.	.
CC(=O)c1ccc(Nc2nc(C(N)Cc3ccc(Cl)cc3)cs2)cc1 (stereo not given)	.	.	10	.	.	.	.	.
O=C(CSc1ncnc2sc3c(c12)CCC3)NCC1CCCO1 (stereo not given)	11	5	0	3	5	0	.	.
